Screens as filed in PubChem.
A selection: hits, their analogues and other compounds. The true share with any hit is near 1.2%.
KCNH2 3.1 block: qHTS for Inhibitors of KCHN2 3.1: Mutant qHTS; Potassium voltage-gated channel subfamily H member 2, brain isoform KCNH2 3.1 (human); U2OS KCNH2 3.1, thallium flux FluxOr; hits give low values; activity change, % (tested at about 1.8 µM); actives 0.95% (n = 340,000); AID 720553, 2013;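 active = maximum activity change below -70%; inconclusive = maximum activity change from -70% to -50%; inactive = maximum activity change above -50%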;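 also: thallium influx rate constant from kinetic fluorescence after stimulation buffer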
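Virally transduced U2OS (3.1 isoform, 4 h infection in dark at RT) → overnight 37 C → FluxOr + Red40 in HBSS/HEPES, 45 min → stimulation buffer, 2 min kinetic read → rate constant vs DMSO controls.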
TRPV1 ag: HTS Assay for Compounds that Act as Agonists of the Vanilloid Receptor 1; Transient receptor potential cation channel subfamily V member 1 (Homo sapiens), Q8NER1; TRPV1-expressing cells, Fluo-8 calcium influx, agonist mode; activation, % at 8.33 µM; actives 0.19% (n = 320,000); in the data active = activation above about 80%; inconclusive = between about 30% and that limit
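Cells expressing TRPV1 were dye-loaded with Fluo-8 and read kinetically: 10 s baseline, 3 min after compound (agonist portion), then 2 min after EC20 capsaicin (allosteric enhancer portion). Calcium-bound dye fluorescence at 480/520 nm.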
hERG WT inh: qHTS for Inhibitors of KCHN2 3.1: Wildtype qHTS. U2OS, BacMam KCNH2, thallium flux FluxOr; hits give low values. actives 0.37% (n = 340,000). AID 720551, 2013. activity change, % at 1.84 µM. Voltage-gated inwardly rectifying potassium channel KCNH2 (Homo sapiens), Q12809;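 active = maximum activity change below -70%; inconclusive = maximum activity change between -70% and -50%; inactive = maximum activity change above -50%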
Target sequence (Q12809 whole entry, looked up): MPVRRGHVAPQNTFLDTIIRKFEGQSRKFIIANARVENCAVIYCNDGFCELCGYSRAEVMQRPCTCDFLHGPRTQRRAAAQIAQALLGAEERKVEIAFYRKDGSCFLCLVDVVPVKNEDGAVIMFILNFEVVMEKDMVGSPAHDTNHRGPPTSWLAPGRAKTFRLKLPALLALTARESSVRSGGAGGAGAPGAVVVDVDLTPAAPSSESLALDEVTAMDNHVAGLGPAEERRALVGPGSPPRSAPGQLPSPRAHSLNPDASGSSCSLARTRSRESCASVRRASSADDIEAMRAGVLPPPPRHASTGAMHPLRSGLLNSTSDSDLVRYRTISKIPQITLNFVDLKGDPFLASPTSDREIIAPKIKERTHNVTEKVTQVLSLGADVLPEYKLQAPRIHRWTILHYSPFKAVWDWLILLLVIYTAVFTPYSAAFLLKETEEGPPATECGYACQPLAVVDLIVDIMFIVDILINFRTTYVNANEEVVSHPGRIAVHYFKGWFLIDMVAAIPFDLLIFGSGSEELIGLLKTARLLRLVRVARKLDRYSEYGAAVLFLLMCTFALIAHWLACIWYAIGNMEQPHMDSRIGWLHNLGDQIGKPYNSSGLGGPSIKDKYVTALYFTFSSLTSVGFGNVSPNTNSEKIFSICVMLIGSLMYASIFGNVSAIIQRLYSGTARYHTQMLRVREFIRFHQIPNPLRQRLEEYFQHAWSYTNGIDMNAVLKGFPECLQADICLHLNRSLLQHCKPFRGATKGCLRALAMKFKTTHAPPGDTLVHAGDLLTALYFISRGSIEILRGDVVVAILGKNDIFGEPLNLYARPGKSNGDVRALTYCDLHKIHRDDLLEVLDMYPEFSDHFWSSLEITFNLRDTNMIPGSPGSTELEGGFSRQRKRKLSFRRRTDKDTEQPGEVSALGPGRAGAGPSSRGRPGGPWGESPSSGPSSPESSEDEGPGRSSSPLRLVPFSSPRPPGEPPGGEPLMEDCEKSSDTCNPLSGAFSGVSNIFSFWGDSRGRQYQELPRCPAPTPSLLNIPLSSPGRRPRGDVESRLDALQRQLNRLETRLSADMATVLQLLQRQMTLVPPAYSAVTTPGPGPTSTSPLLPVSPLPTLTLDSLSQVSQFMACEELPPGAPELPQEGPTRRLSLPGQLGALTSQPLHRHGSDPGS
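U2OS cells transduced with wild-type KCNH2 virus are loaded with FluxOr dye for 45 min, and thallium flux is measured in kinetic reads before and after stimulation buffer. Rate constants are normalized to DMSO controls.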
TRPV1 PAM: HTS Assay for Compounds that Act as Potentiators of the Vanilloid Receptor 1 | TRPV1-expressing cells, Fluo-8 calcium influx, capsaicin EC20 potentiation | actives 0.02% (n = 320,000) | potentiation, % at 8.33 µM | AID 540277, 2011; in the data active = potentiation above about 80%; inconclusive = between about 30% and that limit
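Cells expressing TRPV1 were dye-loaded with Fluo-8 and read kinetically: 10 s baseline, 3 min after compound (agonist portion), then 2 min after EC20 capsaicin (allosteric enhancer portion). Calcium-bound dye fluorescence at 480/520 nm.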
Each line names hits and unclear results; the compound was inactive in the other large screens.

Cc1nc(Br)c(Br)c(C)c1Br	none
COc1cccc(CC(=O)OCC(=O)Nc2c(C)nn(-c3ccccc3)c2C)c1	none
COCCCn1c(=O)c2sccc2n2c(CCCC(=O)NCc3ccc(OC)cc3)nnc12	none
CCOC(=O)C1=C(C)NC(C)=C(C(=O)OCC)C1C(=O)OCC(=O)NC(C)c1ccccc1 (stereo unspecified)	hERG WT inh -104
O=C(/C=C/c1ccc(OC(F)F)cc1)Nc1cccc(S(=O)(=O)N2CCOCC2)c1	KCNH2 3.1 block -72.3
C(#CC12CC3CC(CC(C3)C1)C2)CN1CCOCC1	TRPV1 ag inconclusive, hERG WT inh -103
CCN(CC)CCCN(C(=O)c1cccc(C)c1)c1nc(-c2ccc(OC)cc2)cs1	KCNH2 3.1 block -73, hERG WT inh -81
Cc1cc(C)cc(NC(=O)c2cc(S(=O)(=O)N3CCCC3)cn2C)c1	KCNH2 3.1 block -107
CCC(C(=O)NC1CCCCC1)n1c(SCc2ccccc2F)nc2ccncc21 (stereo unspecified)	KCNH2 3.1 block -118
Cn1nc(C(=O)NCCOc2ccccc2)c2ccccc2c1=O	KCNH2 3.1 block -119.2
CCOc1cc(S(=O)(=O)N2CC=C(c3ccc(F)cc3)CC2)c(OCC)cc1-n1cnnn1	KCNH2 3.1 block -82.4, hERG WT inh -101.6
Cc1ccc(OCC(=O)N2N=C(c3ccc(Cl)cc3)CC2c2ccco2)c([N+](=O)[O-])n1 (stereo unspecified)	KCNH2 3.1 block -91, hERG WT inh -72
COC(=O)c1ccsc1NC(=O)CSc1nnnn1-c1ccccc1SC	KCNH2 3.1 block -88
O=C1C([N+](=O)[O-])=C(O)c2cccc3cccc1c23	none (no result: KCNH2 3.1 block, hERG WT inh)
CS(=O)(=O)c1ccc(Cl)c(NC(=O)c2ccc(-n3cncn3)c([N+](=O)[O-])c2)c1	none (no result: TRPV1 ag, TRPV1 PAM)
N#CC(=Cc1ccnc2ccccc12)c1ccccc1	none (no result: TRPV1 ag, TRPV1 PAM)
CCCN1CCN(C(=O)C(C)n2nc(C)c3sc4ccccc4c3c2=O)CC1 (stereo unspecified)	none
CCC(=O)Oc1ccc(C(=O)Nc2ccc([N+](=O)[O-])cc2)cc1	TRPV1 ag inconclusive, hERG WT inh -158.9
COc1ccccc1-n1cnnc1SCC(=O)Nc1ccccc1	KCNH2 3.1 block -85.7
Cc1ccc(/C=C/C(=O)N2CCc3ccccc3C2)cc1	TRPV1 ag 80.4
COc1ccc(OC(C)C(=O)Nc2ccc(F)cc2F)cc1 (stereo unspecified)	KCNH2 3.1 block -190, hERG WT inh -136
Cc1ccc(C(=O)c2c3ccc(C(F)(F)F)cc3[n+]([O-])n2CCCC(N)=O)cc1	KCNH2 3.1 block -79.2, TRPV1 ag inconclusive
Cn1c(N)c(C(=O)COC(=O)c2ccccc2C(=O)c2ccccc2)c(=O)n(C)c1=O	none
O=[N+]([O-])c1ccc(N2CCN(S(=O)(=O)c3ccccc3)CC2)cc1	KCNH2 3.1 block -84.1, hERG WT inh -80.4
Cc1ccc(S(=O)(=O)N2CCCN(Cc3nc4ccccc4c(=O)[nH]3)CC2)cc1	none
O=C(NNc1cccc(Cl)n1)c1cccnc1Cl	none (no result: hERG WT inh)
CC1CC(C)CN(C(=O)COC(=O)c2nccnc2N)C1 (stereo unspecified)	none
Cc1ccc(S(=O)(=O)N2CCC[C@H]2C(=O)NC2CCCCC2)cc1	none (no result: TRPV1 ag, TRPV1 PAM)
Cc1ccc(C(=O)NCC(=O)NCCCc2ccccc2)cc1	none
Cc1ccc(NC(=O)c2ccccc2NC(=O)Cc2ccccc2)cc1	TRPV1 ag inconclusive
Cc1ccc(C(=O)c2c3ccc(C(F)(F)F)cc3[n+]([O-])n2CCC(N)=O)cc1	none
Cc1cc(C)n(CCCN2CCC(C(=O)Nc3cccc(-c4cccc(F)c4)c3)CC2)n1	KCNH2 3.1 block -102.1, hERG WT inh -105.1
O=Cc1cc([N+](=O)[O-])ccc1N1CCN(Cc2ccc3c(c2)OCO3)CC1	KCNH2 3.1 block -86, hERG WT inh inconclusive
CSc1ccccc1NC(=O)CN(C)CC(=O)NCc1ccccc1	none
Cc1cccc(C)c1OCc1cc(C(=O)NC2CCC(O)CC2)no1 (stereo unspecified)	none
CCN1C(=NCc2cc(OC)c(OC)c(OC)c2)N[C@@H](c2cccc(F)c2)C(C(=O)OC)=C1C	none (no result: KCNH2 3.1 block, hERG WT inh)
CCOC(=O)N1CCc2c(sc(NC(=O)CN3CCN(C)CC3)c2C(=O)Nc2ccccc2)C1	KCNH2 3.1 block -97, TRPV1 ag inconclusive, hERG WT inh inconclusive
CCOC(=O)c1ccc(Nc2ncnc3c2cnn3C)cc1	TRPV1 ag 82.5
Cc1nc2c(sc(=S)n2Cc2ccco2)c(=O)n1CC(=O)Nc1ccc(F)cc1	KCNH2 3.1 block -87
CSc1nc(N2CCN(Cc3ccc4c(c3)OCO4)CC2)c2ccccc2n1	KCNH2 3.1 block -73
O=C(COC(=O)c1ccccc1Cl)NC(=O)NCc1ccccc1	KCNH2 3.1 block -226.3, hERG WT inh -139.3
CCC(CC)=NNc1cccc([N+](=O)[O-])c1	none
Cc1ccc(SC[C@H](c2ccccc2)N2CCN(CCc3ccccc3)CCC2=O)cc1	KCNH2 3.1 block -114.0, hERG WT inh -141.6
COC(=O)c1c(NC(=O)c2nc3nc(C)cc(C(F)F)n3n2)sc2c1CCC2	TRPV1 PAM 91
CCN1/C(=C/C=C/c2oc3ccc(-c4ccccc4)cc3[n+]2CC)Oc2ccc(-c3ccccc3)cc21	KCNH2 3.1 block -160, TRPV1 ag 105, hERG WT inh -96, TRPV1 PAM inconclusive
CSc1ccc(CN2CCC(CO)(Cc3ccc(Cl)cc3)CC2)cc1	KCNH2 3.1 block -101
CCN(CC)CCNCC(O)(c1ccc(Cl)cc1)c1ccc(Cl)cc1	KCNH2 3.1 block -91, hERG WT inh inconclusive
OCC[C@@H]1C[C@@H](O)[C@H](O)[C@@]2(CCc3ccccc3O2)O1	hERG WT inh -169
COc1ccc(-c2cc(C(F)(F)F)nc(SCC(=O)NCc3cnn(C)c3C)n2)cc1OC	TRPV1 ag inconclusive, hERG WT inh -174.0
CN(CC(=O)Nc1ccccc1Br)C(=O)c1ccc(COc2ccccc2)cc1	none
CCOc1ccc(/C=N/n2c(SC)nnc(C(C)(C)C)c2=O)cc1	hERG WT inh -79.9
CN1CCN(CCc2nc3cc(NC(=O)COc4ccccc4)ccc3n2C)CC1	none
Cc1ccc(N2CCN(C(=O)N3CCOCC3)CC2)c(C)c1	KCNH2 3.1 block inconclusive, TRPV1 ag 83
Cc1c(NC(=O)C(C)C)cccc1-c1nc2ncccc2o1	none
CN(C)S(=O)(=O)N1C(=O)c2ccccc2C1=O	none
CCCCCC(=O)NC(NC(=S)N1CCOCC1)C(Cl)(Cl)Cl (stereo unspecified)	TRPV1 ag 83
COc1ccccc1N1CCN(S(=O)(=O)c2c[nH]c(=O)[nH]c2=O)CC1	none
